The test system of test [1] is ICS. Nature of the test: qHTS profiling for inhibitors of Plasmodium falciparum proliferation (AID 504749). The note with it: P. falciparum in erythrocytes, SYBR Green DNA, 72 h; series mostly up to 28.7 µM. In short, it runs like this:
(§1)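 Each compound contacts P. falciparum-infected red blood cells for 72 h at 37 C; lysis buffer (Tris, EDTA, saponin, Triton X, SYBR Green I) is added and fluorescence measured next morning; values normalized to controls.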
For orientation: Quantitative high-throughput screening tests each substance at several concentrations.

The subject of test [2] is JCK. The description is as above. The note with it: P. falciparum in erythrocytes, SYBR Green DNA, 72 h; series mostly up to 28.7 µM. In short, it runs like this:
as §1

Test [3] has as its system N140. Described as above. The note with it: P. falciparum in erythrocytes, SYBR Green DNA, 72 h; series mostly up to 28.7 µM. In short, it runs like this:
as §1

For test [4], the system named is P93_24. The description is as above. The note with it: P. falciparum in erythrocytes, SYBR Green DNA, 72 h; series mostly up to 28.7 µM. In short, it runs like this:
as §1

Test [5] concerns P94_40. The description is as above. The note with it: P. falciparum in erythrocytes, SYBR Green DNA, 72 h; series mostly up to 28.7 µM. In short, it runs like this:
as §1

The test system of test [6] is PAD. The test is described as above. The note with it: P. falciparum in erythrocytes, SYBR Green DNA, 72 h; series mostly up to 28.7 µM. In short, it runs like this:
as §1

The test system of test [7] is PC15. Described as above. The note with it: P. falciparum in erythrocytes, SYBR Green DNA, 72 h; series mostly up to 28.7 µM. In short, it runs like this: as §1
The subject of test [8] is PC26. The test is described as above. The note with it: P. falciparum in erythrocytes, SYBR Green DNA, 72 h; series mostly up to 28.7 µM. In short, it runs like this:
as §1

The subject of test [9] is PC49. The test is described as above. The note with it: P. falciparum in erythrocytes, SYBR Green DNA, 72 h; series mostly up to 28.7 µM. In short, it runs like this: as §1
Test [10] relates to SC27B. The test is described as above. The note with it: P. falciparum in erythrocytes, SYBR Green DNA, 72 h; series mostly up to 28.7 µM. In short, it runs like this:
as §1

Test [11] relates to TAB109. The description is as above. The note with it: P. falciparum in erythrocytes, SYBR Green DNA, 72 h; series mostly up to 28.7 µM. In short, it runs like this: as §1
The test system of test [12] is TAB113. The test is described as above. The note with it: P. falciparum in erythrocytes, SYBR Green DNA, 72 h; series mostly up to 28.7 µM. In short, it runs like this:
as §1

The subject of test [13] is TAB165. Described as above. The note with it: P. falciparum in erythrocytes, SYBR Green DNA, 72 h; series mostly up to 28.7 µM. In short, it runs like this: as §1
Test [14] relates to W2. Described as above. The note with it: P. falciparum in erythrocytes, SYBR Green DNA, 72 h; series mostly up to 28.7 µM. In short, it runs like this: as §1
For test [15], the system named is KB-3-1. Nature of the test: Cytotoxic Profiling of Annotated Libraries Using Quantitative High-Throughput Screening (AID 1296008). As to max response: % is scaled to controls: 0 for no effect and ±100 for the full control effect. The note with it: Five cell lines viability, CellTiter-Glo ATP luminescence, 48-72 h; max response: hits give low values. In short, it runs like this: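 Cells exposed to compounds for 48 or 72 hr at 37 degrees Celsius. Viability read as ATP-coupled luminescence with CellTiter-Glo after 10 min at room temperature.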
Background: ATP-based viability assays read luminescence as a measure of living cells.

Our source for the Potency and max response values is PubChem BioAssay (NCATS).

Inconclusive results are not listed. Unmarked numbers belong to inactive results. Calls of active or inactive are those of the source. Calls follow the shape of the dose curve; as a rule, active = well fitted inhibition curve with a large enough effect; inconclusive = small, poorly fitted or top-dose-only effect; inactive = flat fitted curve, though single readings scatter.
Also: nearly all actives have a fitted effect of over 60% in size.
Potency is read from the fitted curve at half-maximal effect.

In the case of `CC12CCC(C1)C(C)(C)C2=O` (stereo not given), the Potency entry in test [1], in test [2], in test [3], in test [4], in [5] and in [6] was “inactive” each time. The Potency entry in test [7], in test [8], in test [9], in test [10], in test [11] and in test [12] was “inactive” throughout. Further, the Potency result in [13] and in [14] was “inactive” in each case. In addition, in test [15], the max response was 3.69%.
Turning to `CCC(O)c1ccccc1` (stereo not given), the Potency entry in test [1], in test [2], in [3], in [4], in [5] and in [6] was “inactive” throughout. In addition, the Potency entry in test [7], in test [8], in test [9], in test [10], in [11] and in test [12] was “inactive” each time. For the same molecule, the Potency result in [13] and in [14] was “inactive” in each case. Moreover, the max response in test [15] is 7.91%.
Turning to `O=C(O)COc1ccc(CCNS(=O)(=O)c2ccccc2)s1`, the Potency entry in [1], in [2], in test [3], in test [4], in [5] and in test [6] was “inactive” each time. Moreover, the Potency entry in test [7], in test [8], in [9], in [10], in [11] and in test [12] was “inactive” each time. Moreover, the Potency entry in [13] and in [14] was “inactive” each time. For the same molecule, the max response in test [15] is -3.19%.
Turning to `CN(C)c1ccc(C(=C2C=CC(=[N+](C)C)C=C2)c2c(O)c(S(=O)(=O)[O-])cc3cc(S(=O)(=O)O)ccc23)cc1`, the Potency entry in [1], in test [2], in test [3], in test [4], in test [5] and in test [6] was “inactive” each time. For the same molecule, the Potency entry in test [7], in test [8], in test [9], in [10], in test [11] and in [12] was “inactive” throughout. Moreover, the Potency entry in test [13] and in [14] was “inactive” throughout. In [15], the Potency was 14.6 µM (active).
Take `O[C@@H]([C@H](O)[C@H](O)CBr)[C@H](O)CBr`: the Potency result in [1], in [2], in test [3], in test [4], in test [5] and in test [6] was “inactive” each time. For the same molecule, the Potency entry in test [7], in test [8], in test [9], in test [10], in test [11] and in test [12] was “inactive” in each case. For the same molecule, the Potency result in test [13] and in test [14] was “inactive” throughout. Also, the max response in [15] is -3.83%.
For the molecule `CCOc1ccc(NC(=S)Nc2ccc(OCC)cc2)cc1`, the Potency entry in test [1], in test [2], in test [3], in test [4], in [5] and in [6] was “inactive” throughout. For the same molecule, the Potency result in test [7], in test [8], in test [9], in test [10], in test [11] and in test [12] was “inactive” throughout. Also, the Potency result in test [13] and in test [14] was “inactive” in each case. For the same molecule, the max response in [15] was 43.1%.
Regarding `CCCCC[C@H](O)/C=C/[C@@H]1[C@H]2C/C(=C/CCCC(=O)O)O[C@H]2C[C@H]1O`, the Potency entry in test [1], in test [2], in test [3], in test [4], in test [5] and in [6] was “inactive” throughout. Besides, the Potency result in [7], in test [8], in test [9], in [10], in [11] and in test [12] was “inactive” throughout. In addition, the Potency entry in test [13] and in test [14] was “inactive” throughout. For the same molecule, the max response in test [15] was 11.9%.
`CCN(CC)CCCC(C)Nc1cc(/C=C/c2ccccc2Cl)nc2cc(Cl)ccc12` (stereo not given): the Potency in test [1] was 0.398 µM (active); in test [2], 11.2 µM (active); in [3] it was 3.16 µM (active); in test [4] it was 2 µM (active); in test [5], 1.78 µM (active); in test [6], 1 µM (active). In addition, the Potency is 2 µM (active) in test [7]; 5.36 µM (active) in test [8]; 8.91 µM (active) in [9]; 2.82 µM (active) in test [10]; 2.51 µM (active) in test [11]; 1.78 µM (active) in test [12]. The Potency is 2.24 µM (active) in [13] and 0.601 µM (active) in test [14]. Besides, the max response in test [15] was 0.54%.
On to `NC(=S)NS(=O)(=O)c1ccc(N)cc1`, for which the Potency entry in [1], in test [2], in [3], in [4], in test [5] and in test [6] was “inactive” each time. Moreover, the Potency entry in test [7], in test [8], in [9], in [10], in test [11] and in [12] was “inactive” each time. In addition, the Potency result in test [13] and in test [14] was “inactive” each time. Also, the max response in test [15] is 5.24%.
Take `CCc1ccc(S(=O)(=O)O)cc1`: the Potency entry in [1], in test [2], in test [3], in [4], in test [5] and in test [6] was “inactive” in each case. Moreover, the Potency entry in test [7], in test [8], in [9], in test [10], in test [11] and in test [12] was “inactive” throughout. Moreover, the Potency entry in [13] and in test [14] was “inactive” in each case. Further, the max response in [15] was 6.98%.
`NC(=O)[C@H]1O[C@@H](O)[C@H](O)[C@@H](O)[C@@H]1O`: the Potency entry in test [1], in test [2], in test [3], in [4], in [5] and in test [6] was “inactive” each time. The Potency result in test [7], in test [8], in test [9], in test [10], in [11] and in test [12] was “inactive” each time. The Potency result in [13] and in test [14] was “inactive” throughout. Further, the max response in test [15] is 4.29%.
On to `c1ccc(-n2cnnn2)cc1`, for which the Potency result in test [1], in test [2], in [3], in test [4], in [5] and in test [6] was “inactive” each time. The Potency result in test [7], in test [8], in [9], in test [10], in test [11] and in [12] was “inactive” throughout. The Potency result in test [13] and in test [14] was “inactive” each time. In test [15], the max response was 0.0496%.
`Cc1cc(=O)c(C(=O)N[C@@H](C(=O)N[C@@H]2C(=O)N3C(C(=O)O)=C(CSc4nnnn4C)CS[C@H]23)c2ccc(O)cc2)c[nH]1`: the Potency entry in test [1], in test [2], in test [3], in test [4], in [5] and in test [6] was “inactive” in each case. Also, the Potency entry in [7], in test [8], in test [9], in test [10], in [11] and in test [12] was “inactive” each time. For the same molecule, the Potency result in test [13] and in test [14] was “inactive” throughout. Besides, in test [15], the max response was 0.794%.
Consider `CC1(C)S[C@@H]2[C@H](NC(=O)C3(N)CCCCC3)C(=O)N2[C@H]1C(=O)O`, for which the Potency result in [1], in test [2], in test [3], in [4], in test [5] and in test [6] was “inactive” in each case. Further, the Potency result in test [7], in test [8], in test [9], in [10], in test [11] and in test [12] was “inactive” each time. Also, the Potency entry in test [13] and in [14] was “inactive” throughout. Also, the max response in test [15] was -2.76%.
